From publication PMC4552634, “A New Set of Chemical Starting Points with Plasmodium falciparum Transmission-Blocking Potential for Antimalarial Drug Discovery” (PLoS ONE, 2015)
Among all 13,000 compounds or so, about 3,200 (25%) showed an effect of 50% or more. The list shows a part of the results.

System: P. falciparum stage V gametocytes
Set-up: BacTiter-Glo ATP luminescence viability of purified stage V gametocytes in 384-well plates, per cent inhibition versus DMSO
Conditions: 48 h, 5 µM; inhibitor

Structure (SMILES)	% Inhibition [%]
CC1(C)CC(NCCCCCCCOc2ccc(OCc3ccccc3)cc2)CC(C)(C)N1 [TCMDC-138958]	104
COc1cccc(NC(=O)NCCNc2ccnc(Nc3ccc(F)cc3)n2)c1 [TCMDC-133639]	-6.43
CN(C)Cc1ccc(-c2ccc3c(Nc4ccc(Oc5ccccn5)cc4)ccnc3c2)o1 [TCMDC-138425]	93.82
CC(C)CNCc1cccc(-c2cccc(CNc3ccc4ncccc4c3)c2)c1 [TCMDC-140718]	9.838
COc1ccc(CCn2c(C3CCCCC3)nc3oc4ccccc4c(=O)c3c2=O)cc1 [TCMDC-125003]	26.12
CCCCCCNC(=O)C1Cc2c([nH]c3ccc(F)cc23)C2(CCN(Cc3ccccc3)CC2)N1 (stereo not drawn) [TCMDC-141303]	21.59
N#Cc1cccc(NC(=O)Nc2ccc(-c3ccc(-c4nc5ccc(C(F)(F)F)cc5[nH]4)cc3)cc2)c1 [TCMDC-133190]	-5.798
Cc1cc(-c2cccc(CNC3CCN(C)CC3)c2)ccc1S(=O)(=O)NC1CCC1 [TCMDC-132380]	72.06
CS(=O)(=O)c1ccc(-c2cncc(Nc3cccc([N+](=O)[O-])c3)c2)cc1 [TCMDC-136669]	44.65
O=S(=O)(Nc1cc2c(cc1OCc1ccccc1)CCN(C1CCC1)CC2)c1ccc(-c2ccc(Cl)cc2)cc1 [TCMDC-136027]	-11.35
CC(C)CCn1c(Sc2ccc(C#N)c([N+](=O)[O-])c2)nnc1-c1cccc(Cl)c1 [TCMDC-135591]	23.85
COc1ccc(F)cc1-c1ccc(C(=O)N2CCCN(c3ccc(C#N)cn3)CC2)cc1 [TCMDC-133385]	2.781
Nc1c2c(nc3cc(NC(=O)c4ccc([N+](=O)[O-])cc4)ccc13)CCCC2 [TCMDC-138975]	103.7
COc1cc2ccccc2cc1OCCCN1CCN(CC(c2ccc(F)cc2)N2CCN(C(C)C)CC2)CC1 (stereo not drawn) [TCMDC-135496]	103.4
O=C(Nc1ccccc1F)N(CCCn1ccnc1)Cc1csc(-c2ccc(CNCc3ccccc3)cc2)n1 [TCMDC-141643]	22.98
COc1ccc(CNCc2ccc(F)cc2)cc1-c1ccc(S(=O)(=O)NCCN2CCCC2)cc1 [TCMDC-132294]	108.8
CN1CCN(CCCCCNc2c3ccccc3nc3ccccc23)CC1 [TCMDC-137541]	96.5
CCOc1ccc(-c2nonc2NC(=O)c2ccc(OC)cc2)cc1OCC [TCMDC-125208]	49.87
COc1ccc(CCNC(=O)c2cc(C)ccc2O)cc1-c1ccc(C(C)(C)C)cc1 [TCMDC-136184]	6.315
N#Cc1cccc(NC(=O)Nc2cccc(-c3cccc(-c4nc5ccc(C(F)(F)F)cc5[nH]4)c3)c2)c1 [TCMDC-133195]	-34.96
C=CCc1cc(Cc2cnc(N)nc2N)c2ccc(C)nc2c1OC [TCMDC-137891]	-15.21
C=CCOC(=O)N1CCC(CNCc2ccc(-c3cccc(-c4nc5ccccc5[nH]4)c3)cc2)C1.O=C(O)C(F)(F)F (stereo not shown) [TCMDC-132566]	89.86

Structure (SMILES)	% Inhibition [%]
CCCN(CCCCNC(=O)c1ccc(-c2cccnc2)cc1)C1CCc2c(O)cccc2C1 (stereo not shown) [TCMDC-139071]	-19.52
Cc1cccn2c(=O)c3cc(C(=O)NCCN4CCOCC4)c(=N)n(CCc4ccccc4)c3nc12 [TCMDC-124570]	5.032
CCc1ccc(C(=O)NC(=O)c2ccccc2O)cc1 [TCMDC-123479]	19.58
O=C(Nc1ccccc1Br)N[C@@H]1CCN(c2ccnc3ccccc23)C1 [TCMDC-141572]	52.9
CCNc1nc(OCC(F)(F)F)nc(N(c2ccccc2)c2ccccc2)n1 [TCMDC-125801]	-11.7
CC(C)c1ccc(CN2CCC(CNC(=O)c3cc(-c4cccc(Cl)c4)cs3)C2)cc1 (stereo not shown) [TCMDC-134438]	95.05
COc1cc(NC(=O)c2sc(-c3ccc(Cl)cc3)cc2NC(=O)CN2CCCC2)ccc1OCCN1CCCC1 [TCMDC-135381]	-9.57
COc1ccc(S(=O)(=O)N2CCOCC2)cc1NC(=O)c1cc2ccccc2o1 [TCMDC-124328]	-2.829
CN(C)c1ccc(C=C2SC(=N)N(c3nccs3)C2=O)cc1 [TCMDC-125861]	-21.41
O=c1c(Br)c(C(F)(F)F)[nH]c2ccc(Oc3ccccc3)cc12 [TCMDC-135798]	-15.2
COc1ccccc1Cn1ccnc1SCC(=O)Nc1cccc(C(F)(F)F)c1 [TCMDC-124737]	-18.32
COc1ccccc1N1CCN(C(C(=O)NCc2ccc(C)cc2)c2ccc(C)cc2)CC1 (stereo not shown) [TCMDC-135501]	-5.21
CCCCC/C=C/C(=O)NC1CCC(CN2CCC(c3c[nH]c4ccccc34)CC2)CC1 (stereo not shown) [TCMDC-139709]	109.3
Cc1cc(N2CCCC2)nc(Nc2ccc(NC(=O)Nc3ccccc3)cc2)n1 [TCMDC-124705]	-12.69
S=c1nc(-c2ccccc2)n2ccsc2n1 [TCMDC-123905]	9.815
O=C(/C=C/c1ccc(Cl)c(Cl)c1)NC1CCC(CN2CCC(c3nc4ccc(O)cc4[nH]3)CC2)CC1 (stereo not shown) [TCMDC-140227]	3.463
CC(C)CNCc1ccc(-c2ccc(CN(CCCN3CCN(C)CC3)C(=O)CCC3CCCC3)cc2)cc1 [TCMDC-140559]	105.9
NC(N)=NN=C1C=Cc2cccc3cccc1c23 [TCMDC-137662]	-87.82
CN(CCc1ccccn1)Cc1ccc(-c2ccc(-c3nc4ccccc4[nH]3)s2)cc1 [TCMDC-136766]	58.81
CS(=O)(=O)NCCCNCc1ccc(-c2ccc(-c3nc4cc(F)ccc4[nH]3)cc2)cc1.O=C(O)C(F)(F)F [TCMDC-133081]	-74.36
COc1ccccc1C1CCN(C2CCC(NC(=O)/C=C/c3ccc(F)c(F)c3)CC2)CC1 (stereo not shown) [TCMDC-133493]	-77.67
O=C(NCCCCN1CCC(c2ccc3c(c2OCC2CC2)CCCC3)CC1)c1ccc(NC(=O)c2ccc(Cl)cc2)cc1 [TCMDC-138584]	71.88

Structure (SMILES)	% Inhibition [%]
COc1ccc(C2C(C(=O)Nc3ccc(C)c(F)c3)c3cc(OC)c(OC)cc3C(=O)N2C)cc1 (stereo not shown) [TCMDC-123594]	-36.5
CCOC(=O)NOC(C(=O)O)c1ccccc1 (stereo not drawn) [TCMDC-131406]	-4.765
CN(CCN1CCC(c2c[nH]c3ccccc23)CC1)c1ccc(-c2nc3cc(Cl)c(Cl)cc3[nH]2)cc1 [TCMDC-139373]	50.88
COc1ccc(CNC2CCN(C)CC2)cc1-c1ccc(OC)c(S(=O)(=O)NCc2ccccc2)c1 [TCMDC-132249]	105.1
Cc1nc(-c2cccc(Nc3nccc(NCC(O)c4cccc(C(F)(F)F)c4)n3)c2)cs1 (stereo not shown) [TCMDC-136581]	-55.32
O=C(c1ccc(Cl)cc1)N1CCCC(C(=O)N(Cc2nnc(-c3ccccc3Cl)o2)C2CC2)C1 (stereo not drawn) [TCMDC-125331]	-2.423
Cc1ccc(/C=C2/SC(=Nc3ccccc3)NC2=O)c(C)c1 [TCMDC-124428]	45.43
FC(F)(F)c1cccc(CNCC2CCN(CC3CCCCC3)CC2)c1 [TCMDC-141677]	-8.545
O=C(NC(CCCN1CCC(c2ccccc2)CC1)c1ccc(Cl)c(Cl)c1)c1cc(C(F)(F)F)cc(C(F)(F)F)c1 (stereo not drawn) [TCMDC-141900]	23.85
COc1ccc2ncc(F)c(CCN3CC[C@@H](CNCc4ccc5c(c4C)OCCO5)C3)c2n1 [TCMDC-136057]	40.7
CCc1cc2c(Sc3nnc(N)s3)ncnc2s1 [TCMDC-123993]	80.67
OC(CNC1CCCCCC1)c1ccc(Cl)c(Cl)c1 (stereo not drawn) [TCMDC-141990]	-11.57
CC(C)(C)NCCN(Cc1ccc(-c2ccc(C(F)(F)F)cc2)cc1)C(=O)Cn1c(CCc2cccc(F)c2F)nc(=O)c2c1CCC2 [TCMDC-140979]	113.3
CC[C@H]1CN2CC[C@H]1C[C@H]2[C@H](O)c1cc(-c2ccc(F)cc2)nc2ccc(OC)cc12 [TCMDC-141195]	81.45
O=C(c1ccc([N+](=O)[O-])o1)N1CCN(c2ccccc2)CC1 [TCMDC-125833]	2.332
FC(F)(F)c1cccc(Nc2nc(-c3ccccc3)nc3ncccc23)c1 [TCMDC-125597]	73.35
COCCNCc1ccc(-c2ccc3c(Nc4ccc(Cl)cc4F)ccnc3c2)o1 [TCMDC-138390]	17.71
Cc1c(Cc2ccccc2Cl)cnc2nc(N)nc(N)c12 [TCMDC-137245]	7.074
CCCN1CCN(CCNc2c3ccccc3nc3ccccc23)CC1 [TCMDC-137549]	102.5
COc1c(C2CCN(CCCCNC(=O)c3noc(-c4ccc(C#N)cc4)n3)CC2)ccc2c1CCCC2 [TCMDC-138814]	4.753
